Bioassay records as filed in PubChem.
Sampled rows, rich in hits. Any-hit rate of the full collection: about 22%.
Measles CPE = protection of cells from measles virus. Measles virus-infected cells, CPE protection, absorbance. protection (pct of control), % at 4 µM. 140,000 tested, 1.5% active. AID 841; in the data active = protection mostly above about 24%, no sharp cut-off; inactive = mostly below about 26%
CYP2C19 inhib = human CYP2C19 inhibition; P33261; CYP2C19 Supersomes, luciferin-H EGE luminescence, 30 min; inhibition, % at 5 µM; 96,000 tested, 21% active; AID 778;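 active = CYP2C19 inhibition above a set limit at 5 µM in the primary screen, cut at about 50% in these data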;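 note: plate controls were negative control wells for no effect and 2.5 mM tranylcypromine positive control for full effect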
Target sequence (P33261 whole entry, looked up): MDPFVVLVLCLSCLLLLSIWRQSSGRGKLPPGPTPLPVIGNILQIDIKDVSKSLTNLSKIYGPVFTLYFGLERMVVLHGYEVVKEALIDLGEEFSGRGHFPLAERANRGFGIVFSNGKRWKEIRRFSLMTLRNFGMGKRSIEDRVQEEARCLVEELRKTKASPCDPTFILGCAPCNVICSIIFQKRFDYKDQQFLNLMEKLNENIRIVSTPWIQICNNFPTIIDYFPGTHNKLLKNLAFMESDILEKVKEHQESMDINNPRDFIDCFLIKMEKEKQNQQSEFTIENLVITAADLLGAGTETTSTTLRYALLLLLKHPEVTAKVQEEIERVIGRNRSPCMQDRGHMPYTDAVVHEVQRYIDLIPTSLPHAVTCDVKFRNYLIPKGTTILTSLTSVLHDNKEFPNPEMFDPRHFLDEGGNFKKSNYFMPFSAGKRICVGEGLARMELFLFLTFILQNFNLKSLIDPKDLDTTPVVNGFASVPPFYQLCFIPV
CYP2C9 inhib = human CYP2C9 inhibition | P11712 | CYP2C9 Supersomes, luciferin-H conversion, luminescence | inhibition, % at 5 µM | 96,000 tested, 20% active | AID 777;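 active = blocking of liver enzyme CYP2C9 beyond about 50% at 5 µM, limit read from the data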
CYP2C9 activ = increases human cytochrome P450 2C9 activity. P11712. recombinant CYP2C9, luciferin-H conversion, luminescence; hits give high values; factor 1 = untreated enzyme, 0 = blocked. activation factor at 5 µM. 96,000 tested, 1.4% active. AID 1024;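 active = activation factor of 2 or more for CYP2C9 at a 5 µM dose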;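 note: 0 = sulfaphenazole-blocked wells and 1 = vehicle-only wells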
CYP2C19 activ = activators of human cytochrome P450 2C19 | P33261 | recombinant CYP2C19, luciferin-H EGE luminescence; hits give high values; 0 = fully inhibited enzyme, 1 = untreated enzyme | activation factor at 5 µM | 96,000 tested, under 10 active | AID 1025;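 active = activation factor of at least 2 at 5 µM in the primary screen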;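 note: 0 = wells with 2.5 mM tranylcypromine and 1 = vehicle-only wells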
* hit, by the source's call; . = not tested or not shown.

SMILES	Measles CPE	CYP2C19 inhib	CYP2C9 inhib	CYP2C9 activ	CYP2C19 activ
Nc1c(C(=O)c2ccc(Br)cc2)oc2ccccc12	5	.	.	.	.
CCCC1=NN(C(=O)CCc2ccccc2O)C(O)(C(F)(F)F)C1 (configuration not stated)	10	.	.	.	.
COc1cccc2c1N1C(=O)c3c(C(=O)O)cccc3C1CC2(C)C (configuration not stated)	8	-2	70*	0.3	1
Cc1ccc(NC(=O)CO/N=C(\N)c2nonc2N)cc1	8	70*	20	0.8	0.3
CCOc1ccc(NC(=O)CN2CCN(CC(=O)Nc3ccc4c(c3)OCCO4)CC2)cc1	14	34	17	0.8	0.7
CCn1cc(C(=O)NCCN(C)CCc2ccccc2)c(=O)c2cc(S(=O)(=O)N(C)C)ccc21	6	37	75*	0.3	0.6
Cc1nn2c3ccccc3n(Cc3ccccc3)c2nc1=O	2	.	.	.	.
COC(=O)c1cccc(NC(=O)CSc2nnc(COc3ccccc3)n2C)c1	19	2	12	0.9	1
CCCS(=O)(=O)N1CCCC(c2nc(-c3ccc(OC)cc3)no2)C1 (configuration not stated)	3	34	82*	0.2	0.7
CCN(CC)CCCNC(=O)c1cc(Sc2nnc(C)s2)nc2ccccc12	4	.	.	.	.
CCOC(=O)c1ccccc1NS(=O)(=O)c1ccccc1	7	98*	-52	1.5	0
CC1(C)CC2CC(C)(CN2C(=O)c2cccs2)C1 (configuration not stated)	21	74*	38	0.6	0.3
Cc1sc(Nc2ccc([N+](=O)[O-])cc2)nc1-c1c(C)n(C)n(-c2ccccc2)c1=O	5	39	22	0.8	0.6
O=c1ccccn1Cc1c(F)cccc1Cl	31	50*	23	0.8	0.5
CCN(CC)S(=O)(=O)c1ccc(OC)c(NC(=O)CSc2ccccc2)c1	8	50	89*	0.1	0.5
CCCCCn1c2nc3ccccc3nc2c2c(=O)n(CC3CCCO3)c(C)nc21 (configuration not stated)	.	13	74*	0.3	0.9
CC(=O)NCCCc1nc2ccccc2n1Cc1ccc(C)cc1	5	22	49	0.5	0.8
CCCCNC1CCS(=O)(=O)C1 (configuration not stated)	11	-11	-5	1.1	1.1
Cc1nc(NC(=O)c2ccco2)sc1-c1csc(Nc2ccc(Cl)cc2)n1	11	50	31	0.7	0.5
CCOC(=O)c1ccc(S(=O)(=O)N2CCN(CC(=O)NC(=O)NC3CCCCC3)CC2)cc1	3	16	60*	0.4	0.8
O=c1[nH]n(-c2ccc(Cl)cc2)c(=O)c(Cl)c1Cl	5	-7	22	0.8	1.1
CCOc1ccc(NC(=O)C2CCN(C(=O)NCc3ccccc3)CC2)cc1	7	-2	-5	1	1
CCCCn1c(SCC(=O)NCc2ccco2)nc2ccccc2c1=O	7	65*	52*	0.5	0.4
COc1ccc(OCc2cccc(C(=O)O)c2)cc1	2	98*	97*	0	0
O=c1[nH]c2ccccc2n1CCC1CCCCC1	10	93*	56*	0.4	0.1
SMILES	Measles CPE	CYP2C19 inhib	CYP2C9 inhib	CYP2C9 activ	CYP2C19 activ
O=C(CCc1nc2ccccc2[nH]1)Nc1ccccc1	17	62*	33	0.7	0.4
CCn1cc([N+](=O)[O-])c(C(=O)N2CCCC2)n1	5	56*	41	0.6	0.4
CCOC(=O)C1=C(C)NC(=O)NC1c1ccc(N(CC)CC)cc1 (configuration not stated)	2	17	52*	0.5	0.8
COc1cc(S(=O)(=O)NCc2ccc3c(c2)OCO3)ccc1Cl	13	100*	30	0.7	0
COc1cc2c(cc1OC)C(c1ccc3c(c1)OCO3)C1=C(CC(C)(C)CC1=O)N2 (configuration not stated)	25*	0	-2	1	1
CCc1ccccc1N1CSC2=C(C#N)C(c3cc(OC)c(OC)cc3OC)CC(=O)N2C1 (configuration not stated)	8	23	39	0.6	0.8
CC1CCCN(C2=C(NS(=O)(=O)c3ccc(Cl)cc3)C(=O)c3ccccc3C2=O)C1 (configuration not stated)	19	.	.	.	.
Cc1nnc(SCC(=O)N2CCN(S(=O)(=O)c3ccc(Cl)cc3)CC2)n(N)c1=O	31	6	8	0.9	0.9
O=C(NC1CCCC1)c1cc(Cl)ccc1[N+](=O)[O-]	30	.	.	.	.
CCn1c(SCC(=O)C(C)(C)C)nnc1-c1cnccn1	11	.	.	.	.
CN(C)S(=O)(=O)N(CC(=O)NCc1ccccc1)c1ccccc1	18	67*	18	0.8	0.3
COc1ccccc1/C=C/C=N/n1c(C2CCCCC2)n[nH]c1=S	8	.	.	.	.
COC(=O)CN1C(=O)C(O)(CC(=O)c2ccc(C)cc2)c2ccccc21 (configuration not stated)	1	62*	32	0.7	0.4
COc1cc(CNCc2ccccn2)ccc1OCc1ccc(Cl)cc1Cl	20	73*	17	0.8	0.3
O=C(NCc1ccc2c(c1)OCO2)C12CN(Cc3ccccc3)CC1C(c1cccc([N+](=O)[O-])c1)=NO2 (configuration not stated)	16	33	28	0.7	0.7
CCOC(=O)c1cc(NC(=O)NCc2ccco2)c(C)nc1C	5	-1	43	0.6	1
O=[N+]([O-])c1cc(-c2nc(-c3ccncc3)no2)cc([N+](=O)[O-])c1	1	.	.	.	.
CCOC(=O)c1ccc(NC(=O)CSc2nccn2C)cc1	5	60*	9	0.9	0.4
Cc1ccccc1NC(=S)N(C)Cc1cccs1	9	75*	24	0.8	0.3
Nc1cccc(-c2nc3ccc(N)cc3s2)c1	2	80*	58*	0.4	0.2
Cc1ccc(-c2cc(C(=O)OCC(=O)Nc3ncc(C(F)(F)F)cc3Cl)c3ccccc3n2)cc1	15	.	.	.	.
O=C(COc1ccccc1)NC1=NCCS1	78*	8	3	1	0.9
